From PubChem BioAssay (NCATS)
Results filed as inconclusive are left out. Unmarked numbers belong to inactive results. The call rests on the fitted dose curve; in most records, active means well fitted inhibition curve with a large enough effect; inconclusive means small, poorly fitted or top-dose-only effect; inactive means flat fitted curve, though single readings scatter.

Each molecule was assayed against Calcium and integrin-binding protein 1 (Homo sapiens) (UniProt Q99828) (assay: Primary qHTS for Identification of Calcium Integrin Binding Protein 1 (CIB1) Competitor (AID 1508620;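 further: GST tagged CIB1 binding a fluorescein labelled alphaIIb integrin peptide tracer; top concentration of the series differs between compounds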)). Details: CIB1-GST / FITC-alphaIIb peptide fluorescence polarization; series mostly up to 114 µM; activity change, negative = inhibition: at the top concentration.
Procedure, shortened: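 Fluorescence polarization competition: CIB1-GST (1 uM final) preincubated with compound 15 min at room temperature, then FITC-labeled alphaIIb peptide (100 nM final) added for another 15 min. Polarization read at Ex 480/Em 540.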
On the % scale 0 is the no-effect control and ±100 the full control effect.

Chain of Calcium and integrin-binding protein 1 (Homo sapiens) (Q99828 whole entry, looked up): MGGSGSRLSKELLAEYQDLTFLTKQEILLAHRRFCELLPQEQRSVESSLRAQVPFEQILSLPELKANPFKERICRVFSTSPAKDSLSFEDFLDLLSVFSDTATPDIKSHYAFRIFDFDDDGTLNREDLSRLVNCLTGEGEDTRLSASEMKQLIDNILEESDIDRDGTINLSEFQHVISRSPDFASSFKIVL

Row | Structure (SMILES) | activity change, negative = inhibition
1 | CC(C)c1cccc(C(C)C)c1NC(=O)Nc1ccc(Sc2ccc([N+](=O)[O-])cc2)cc1 | 2.54%
2 | O=C(Nc1ccc(N2C(=O)[C@@H]3[C@H](C2=O)[C@@H]2C=C[C@H]3C2)c(Cl)c1)c1ccccn1 | 3.64%
3 | CC(=O)O[C@@H]1C[C@@]2(C)C(CC[C@]3(C)C2CC=C2C4CC(C)(C)CC[C@]4(C(=O)O)CC[C@]23C)C(C)(C)[C@H]1O (stereo partly drawn) | -12% [at 57.7 µM]
